# Measured values published in paper PMC7862700, “An all-to-all approach to the identification of sequence-specific readers for epigenetic DNA modifications on cytosine”.
# What was measured:
# Assay in all cases: DAPPL (digital affinity profiling via proximity ligation, sequencing); 10 mM Tris-HCl pH 7.5, 50 mM NaCl, 1 mM DTT, 4% glycerol, room temperature, 30 min; GST-TFs on glutathione beads, 16-mer random dsDNA library, 0.1% formaldehyde crosslink after washing; high values mean tight binding
# Conditions in all cases: protein: recombinant; tags: N-terminal GST; dsDNA, one strand shown
# FLI1 = target: T1, FLI1 (Homo sapiens, UniProt Q01543 1-452)
# T1 sequence: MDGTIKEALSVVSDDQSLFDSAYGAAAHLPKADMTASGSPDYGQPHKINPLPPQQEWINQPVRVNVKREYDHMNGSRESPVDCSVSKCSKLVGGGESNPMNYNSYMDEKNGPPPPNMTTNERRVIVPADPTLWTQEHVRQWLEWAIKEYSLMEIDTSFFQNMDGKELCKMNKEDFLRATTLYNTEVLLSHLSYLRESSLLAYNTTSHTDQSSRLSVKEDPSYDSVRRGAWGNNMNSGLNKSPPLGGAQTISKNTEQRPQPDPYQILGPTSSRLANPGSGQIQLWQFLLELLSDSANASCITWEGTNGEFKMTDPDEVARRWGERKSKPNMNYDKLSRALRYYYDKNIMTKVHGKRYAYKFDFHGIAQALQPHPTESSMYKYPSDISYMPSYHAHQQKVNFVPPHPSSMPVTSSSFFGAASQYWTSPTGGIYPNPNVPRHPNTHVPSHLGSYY
# How it was run: (§1)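 Human transcription factors were made in yeast as GST fusions, captured on glutathione beads and barcoded with DNA. With a tag-only sample included, the pool was incubated with 200 nmole of a random double-stranded 16-mer DNA library in Tris/NaCl/DTT/glycerol buffer at room temperature for 30 min, then crosslinked with 0.1% formaldehyde after washing, ligated by proximity, amplified and sequenced. For binding signal, each hexamer's read frequency for a factor is divided by its frequency for the tag-only sample.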
# ELK1 = target: T2, ELK1 (Homo sapiens, UniProt P19419 1-428)
# T2 sequence: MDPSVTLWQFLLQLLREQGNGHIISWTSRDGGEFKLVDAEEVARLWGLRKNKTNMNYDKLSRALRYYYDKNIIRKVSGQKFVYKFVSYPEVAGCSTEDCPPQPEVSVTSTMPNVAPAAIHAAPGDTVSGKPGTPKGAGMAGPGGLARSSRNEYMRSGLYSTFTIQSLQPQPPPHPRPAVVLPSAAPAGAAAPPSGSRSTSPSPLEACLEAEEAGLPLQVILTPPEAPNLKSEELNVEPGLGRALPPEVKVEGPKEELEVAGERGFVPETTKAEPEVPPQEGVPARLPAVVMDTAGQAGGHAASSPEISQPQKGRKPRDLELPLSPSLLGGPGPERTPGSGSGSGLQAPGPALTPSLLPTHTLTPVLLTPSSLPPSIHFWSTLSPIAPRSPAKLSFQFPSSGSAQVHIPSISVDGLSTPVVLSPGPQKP
# How it was run: as §1
# GABPA = target: T3, GABPA (Homo sapiens, UniProt Q06546 1-454)
# T3 sequence: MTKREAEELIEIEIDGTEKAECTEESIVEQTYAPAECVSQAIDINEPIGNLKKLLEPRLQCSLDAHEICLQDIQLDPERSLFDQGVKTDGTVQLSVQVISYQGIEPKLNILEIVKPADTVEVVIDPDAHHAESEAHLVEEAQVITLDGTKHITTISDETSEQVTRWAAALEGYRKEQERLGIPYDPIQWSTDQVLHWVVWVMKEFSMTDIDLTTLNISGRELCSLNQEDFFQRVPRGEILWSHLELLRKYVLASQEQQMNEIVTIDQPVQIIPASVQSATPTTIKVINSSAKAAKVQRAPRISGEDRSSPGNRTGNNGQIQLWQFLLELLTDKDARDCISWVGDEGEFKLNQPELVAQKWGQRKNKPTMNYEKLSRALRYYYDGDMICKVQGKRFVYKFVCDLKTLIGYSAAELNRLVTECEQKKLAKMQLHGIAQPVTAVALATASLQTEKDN
# How it was run: as §1
# ERG = target: T4, ERG (Homo sapiens, UniProt P11308 1-479)
# T4 sequence: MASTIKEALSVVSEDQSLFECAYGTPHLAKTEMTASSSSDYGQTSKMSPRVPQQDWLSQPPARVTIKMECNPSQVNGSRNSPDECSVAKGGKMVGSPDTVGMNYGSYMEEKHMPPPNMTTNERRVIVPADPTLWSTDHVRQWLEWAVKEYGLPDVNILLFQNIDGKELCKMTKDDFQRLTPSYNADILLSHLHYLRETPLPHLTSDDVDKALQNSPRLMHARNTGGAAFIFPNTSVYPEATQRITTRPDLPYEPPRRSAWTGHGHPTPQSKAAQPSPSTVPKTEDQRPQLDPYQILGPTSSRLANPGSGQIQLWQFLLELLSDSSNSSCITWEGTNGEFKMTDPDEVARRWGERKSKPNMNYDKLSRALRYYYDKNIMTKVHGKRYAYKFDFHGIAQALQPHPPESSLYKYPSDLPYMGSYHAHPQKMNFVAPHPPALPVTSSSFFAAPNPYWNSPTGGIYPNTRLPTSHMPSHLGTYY
# How it was run: as §1
# ELF1 = ELF1 (Homo sapiens, UniProt P32519 1-619)
# How it was run: as §1
# EHF = target: T5, EHF (Homo sapiens, UniProt Q9NZC4 1-300)
# T5 sequence: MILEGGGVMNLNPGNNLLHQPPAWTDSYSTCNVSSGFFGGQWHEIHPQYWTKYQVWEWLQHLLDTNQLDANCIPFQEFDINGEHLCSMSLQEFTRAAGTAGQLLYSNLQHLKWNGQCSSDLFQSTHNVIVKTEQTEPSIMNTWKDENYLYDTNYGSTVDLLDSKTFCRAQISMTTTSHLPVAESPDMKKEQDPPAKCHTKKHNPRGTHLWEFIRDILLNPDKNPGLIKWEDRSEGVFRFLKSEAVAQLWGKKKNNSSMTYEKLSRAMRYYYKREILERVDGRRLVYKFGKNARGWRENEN
# How it was run: as §1
# SPI1 = SPI1 (Homo sapiens, UniProt P17947 1-270)
# How it was run: as §1
# SPIB = SPIB (Homo sapiens, UniProt Q01892 1-262)
# How it was run: as §1
# ELK3 = target: T6, ELK3 (Homo sapiens, UniProt P41970 1-407)
# T6 sequence: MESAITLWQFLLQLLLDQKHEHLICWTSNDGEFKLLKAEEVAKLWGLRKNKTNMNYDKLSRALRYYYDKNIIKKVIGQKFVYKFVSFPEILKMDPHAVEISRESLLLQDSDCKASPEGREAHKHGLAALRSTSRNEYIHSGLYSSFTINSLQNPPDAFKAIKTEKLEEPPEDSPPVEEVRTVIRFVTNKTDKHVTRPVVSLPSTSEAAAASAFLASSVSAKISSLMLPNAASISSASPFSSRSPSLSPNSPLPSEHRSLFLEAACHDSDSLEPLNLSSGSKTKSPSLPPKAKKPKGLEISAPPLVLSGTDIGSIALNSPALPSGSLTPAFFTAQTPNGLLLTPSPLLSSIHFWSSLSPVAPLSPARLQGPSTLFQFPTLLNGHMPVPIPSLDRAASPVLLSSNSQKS
# How it was run: as §1
# FEV = target: T7, FEV (Homo sapiens, UniProt Q99581 1-238)
# T7 sequence: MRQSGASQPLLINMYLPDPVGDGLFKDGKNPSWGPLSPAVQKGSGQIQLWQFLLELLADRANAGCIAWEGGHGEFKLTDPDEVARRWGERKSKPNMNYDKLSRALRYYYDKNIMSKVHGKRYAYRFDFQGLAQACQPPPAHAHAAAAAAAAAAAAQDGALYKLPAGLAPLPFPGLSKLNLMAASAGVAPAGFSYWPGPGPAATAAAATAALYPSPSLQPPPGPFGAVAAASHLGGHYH
# How it was run: as §1
# ETV5 = ETV5 (Homo sapiens, UniProt P41161 1-510)
# How it was run: as §1
# SPIC = target: T8, SPIC (Homo sapiens, UniProt Q8N5J4 1-248)
# T8 sequence: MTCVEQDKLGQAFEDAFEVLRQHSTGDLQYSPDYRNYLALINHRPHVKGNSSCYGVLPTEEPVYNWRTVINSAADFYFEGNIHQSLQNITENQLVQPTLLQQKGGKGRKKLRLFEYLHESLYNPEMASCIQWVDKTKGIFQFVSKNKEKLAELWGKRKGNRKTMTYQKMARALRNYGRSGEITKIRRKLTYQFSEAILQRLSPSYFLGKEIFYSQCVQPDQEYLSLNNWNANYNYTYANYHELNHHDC
# How it was run: as §1
# ELF4 = ELF4 (Homo sapiens, UniProt Q99607 1-663)
# How it was run: as §1
# ELK4 = target: T9, ELK4 (Homo sapiens, UniProt P28324-2 1-405)
# T9 sequence: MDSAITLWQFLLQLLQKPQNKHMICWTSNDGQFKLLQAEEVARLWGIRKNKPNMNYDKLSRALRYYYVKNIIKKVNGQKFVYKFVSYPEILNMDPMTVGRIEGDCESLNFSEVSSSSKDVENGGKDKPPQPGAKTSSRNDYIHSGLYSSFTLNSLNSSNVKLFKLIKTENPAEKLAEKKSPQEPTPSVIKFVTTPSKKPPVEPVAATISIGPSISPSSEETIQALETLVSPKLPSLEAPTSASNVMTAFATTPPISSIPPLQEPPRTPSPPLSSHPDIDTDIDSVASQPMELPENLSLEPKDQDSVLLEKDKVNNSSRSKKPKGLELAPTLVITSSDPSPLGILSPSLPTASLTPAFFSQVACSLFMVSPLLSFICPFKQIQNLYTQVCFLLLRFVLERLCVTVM
# How it was run: as §1
# ETV2 = target: T10, ETV2 (Homo sapiens, UniProt O00321 1-342)
# T10 sequence: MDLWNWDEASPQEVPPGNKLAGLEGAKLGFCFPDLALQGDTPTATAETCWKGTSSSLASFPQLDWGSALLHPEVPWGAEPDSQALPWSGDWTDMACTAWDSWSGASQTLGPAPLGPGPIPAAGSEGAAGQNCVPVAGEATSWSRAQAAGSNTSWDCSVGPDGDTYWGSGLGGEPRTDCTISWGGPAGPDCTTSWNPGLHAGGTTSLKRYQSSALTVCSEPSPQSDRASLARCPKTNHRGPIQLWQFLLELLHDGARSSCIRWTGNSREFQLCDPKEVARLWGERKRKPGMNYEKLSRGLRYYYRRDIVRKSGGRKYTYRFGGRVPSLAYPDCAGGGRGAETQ
# How it was run: as §1
# ELF3 = target: T11, ELF3 (Homo sapiens, UniProt P78545 1-371)
# T11 sequence: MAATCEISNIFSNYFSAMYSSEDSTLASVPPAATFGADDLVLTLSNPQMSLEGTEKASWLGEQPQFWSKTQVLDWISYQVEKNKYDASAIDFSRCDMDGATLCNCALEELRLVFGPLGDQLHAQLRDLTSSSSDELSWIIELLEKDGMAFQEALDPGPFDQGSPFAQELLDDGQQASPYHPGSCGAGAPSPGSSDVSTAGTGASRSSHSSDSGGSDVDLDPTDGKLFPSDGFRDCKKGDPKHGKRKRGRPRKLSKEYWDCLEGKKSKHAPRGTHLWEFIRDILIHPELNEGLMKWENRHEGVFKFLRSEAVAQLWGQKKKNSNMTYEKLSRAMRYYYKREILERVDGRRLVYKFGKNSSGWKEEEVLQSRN
# How it was run: as §1
# CRX = CRX (Homo sapiens, UniProt O43186 1-299)
# How it was run: as §1
# ETV1 = ETV1 (Homo sapiens, UniProt P50549 1-477)
# How it was run: as §1
# ETV5, sequence (P41161 whole entry): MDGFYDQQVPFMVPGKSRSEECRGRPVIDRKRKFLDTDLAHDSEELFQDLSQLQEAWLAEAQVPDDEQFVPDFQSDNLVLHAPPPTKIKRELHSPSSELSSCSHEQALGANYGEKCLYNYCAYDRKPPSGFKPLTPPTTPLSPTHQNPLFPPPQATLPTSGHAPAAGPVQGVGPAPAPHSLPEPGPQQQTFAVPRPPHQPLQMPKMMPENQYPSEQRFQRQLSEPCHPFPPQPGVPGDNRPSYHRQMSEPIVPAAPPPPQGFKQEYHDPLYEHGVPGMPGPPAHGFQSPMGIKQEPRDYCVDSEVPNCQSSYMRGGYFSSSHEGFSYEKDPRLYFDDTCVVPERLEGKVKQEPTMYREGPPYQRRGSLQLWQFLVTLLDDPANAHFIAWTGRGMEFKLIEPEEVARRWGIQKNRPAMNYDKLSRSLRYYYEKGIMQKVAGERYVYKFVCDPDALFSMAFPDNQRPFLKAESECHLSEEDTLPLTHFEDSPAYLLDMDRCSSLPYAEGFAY
# ELF1, sequence (P32519 whole entry): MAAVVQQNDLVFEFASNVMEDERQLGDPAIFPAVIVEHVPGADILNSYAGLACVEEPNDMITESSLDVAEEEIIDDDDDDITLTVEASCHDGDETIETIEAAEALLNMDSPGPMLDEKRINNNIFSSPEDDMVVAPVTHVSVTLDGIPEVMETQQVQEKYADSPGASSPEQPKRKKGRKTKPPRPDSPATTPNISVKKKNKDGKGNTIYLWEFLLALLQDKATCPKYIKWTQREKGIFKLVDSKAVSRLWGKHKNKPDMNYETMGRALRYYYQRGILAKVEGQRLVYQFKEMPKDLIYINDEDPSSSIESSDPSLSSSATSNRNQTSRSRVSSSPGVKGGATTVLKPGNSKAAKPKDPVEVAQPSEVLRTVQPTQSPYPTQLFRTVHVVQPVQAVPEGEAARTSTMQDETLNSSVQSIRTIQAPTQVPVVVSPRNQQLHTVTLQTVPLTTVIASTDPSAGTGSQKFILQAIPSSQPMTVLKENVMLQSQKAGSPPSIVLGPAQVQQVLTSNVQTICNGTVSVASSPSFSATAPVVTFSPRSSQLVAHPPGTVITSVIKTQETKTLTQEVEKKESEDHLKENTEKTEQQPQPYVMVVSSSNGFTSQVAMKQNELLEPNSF
# CRX, sequence (O43186 whole entry): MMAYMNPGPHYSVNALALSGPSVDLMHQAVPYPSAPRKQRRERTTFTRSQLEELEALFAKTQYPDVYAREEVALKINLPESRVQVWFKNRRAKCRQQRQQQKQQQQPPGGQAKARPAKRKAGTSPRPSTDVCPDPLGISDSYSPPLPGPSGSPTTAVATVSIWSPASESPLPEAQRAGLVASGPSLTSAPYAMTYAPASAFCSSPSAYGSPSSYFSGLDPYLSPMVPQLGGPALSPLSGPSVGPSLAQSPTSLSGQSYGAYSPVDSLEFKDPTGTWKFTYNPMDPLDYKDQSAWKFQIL
# SPIB, sequence (Q01892 whole entry): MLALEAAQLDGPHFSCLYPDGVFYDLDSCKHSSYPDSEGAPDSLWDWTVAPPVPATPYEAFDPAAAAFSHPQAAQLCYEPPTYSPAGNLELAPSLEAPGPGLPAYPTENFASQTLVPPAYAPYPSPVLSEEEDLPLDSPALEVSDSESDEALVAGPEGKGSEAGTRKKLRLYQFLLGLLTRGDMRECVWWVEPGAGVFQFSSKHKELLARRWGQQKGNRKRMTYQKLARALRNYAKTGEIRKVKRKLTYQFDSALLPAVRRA
# ETV1, sequence (P50549 whole entry): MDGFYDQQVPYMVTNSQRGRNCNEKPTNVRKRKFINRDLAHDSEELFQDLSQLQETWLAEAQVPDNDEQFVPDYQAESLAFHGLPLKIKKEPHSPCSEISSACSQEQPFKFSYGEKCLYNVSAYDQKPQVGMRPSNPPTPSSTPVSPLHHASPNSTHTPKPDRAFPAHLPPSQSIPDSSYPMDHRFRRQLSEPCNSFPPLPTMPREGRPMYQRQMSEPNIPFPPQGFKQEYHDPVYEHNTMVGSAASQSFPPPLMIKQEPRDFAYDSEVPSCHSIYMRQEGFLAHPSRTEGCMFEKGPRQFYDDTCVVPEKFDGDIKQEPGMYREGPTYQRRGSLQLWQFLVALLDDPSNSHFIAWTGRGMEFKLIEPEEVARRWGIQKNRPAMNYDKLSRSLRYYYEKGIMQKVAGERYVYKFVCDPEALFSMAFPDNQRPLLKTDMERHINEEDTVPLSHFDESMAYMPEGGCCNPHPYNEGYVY
# ELF4, sequence (Q99607 whole entry): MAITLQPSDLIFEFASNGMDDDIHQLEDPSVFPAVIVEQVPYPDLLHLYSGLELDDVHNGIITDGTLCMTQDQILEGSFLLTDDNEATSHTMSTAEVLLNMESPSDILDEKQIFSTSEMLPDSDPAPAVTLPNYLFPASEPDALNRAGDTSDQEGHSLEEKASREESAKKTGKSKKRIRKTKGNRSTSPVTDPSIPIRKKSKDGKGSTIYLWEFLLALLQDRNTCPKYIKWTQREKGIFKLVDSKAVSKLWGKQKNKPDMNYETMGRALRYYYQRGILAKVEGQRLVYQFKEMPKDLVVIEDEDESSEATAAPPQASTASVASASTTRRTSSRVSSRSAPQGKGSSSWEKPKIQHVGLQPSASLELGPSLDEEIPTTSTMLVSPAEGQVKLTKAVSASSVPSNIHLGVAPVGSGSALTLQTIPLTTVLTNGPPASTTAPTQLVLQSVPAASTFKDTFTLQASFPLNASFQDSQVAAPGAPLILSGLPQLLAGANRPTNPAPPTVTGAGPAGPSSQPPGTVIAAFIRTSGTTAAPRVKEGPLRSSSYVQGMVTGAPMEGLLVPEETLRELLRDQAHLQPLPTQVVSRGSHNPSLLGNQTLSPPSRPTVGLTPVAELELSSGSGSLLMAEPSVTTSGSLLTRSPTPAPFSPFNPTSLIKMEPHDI
Sequence,binding signal (FLI1),binding signal (ELK1),binding signal (GABPA),binding signal (ERG),binding signal (ELF1),binding signal (EHF),binding signal (SPI1),binding signal (SPIB),binding signal (ELK3),binding signal (FEV),binding signal (ETV5),binding signal (SPIC),binding signal (ELF4),binding signal (ELK4),binding signal (ETV2),binding signal (ELF3),binding signal (CRX),binding signal (ETV1)
CTGACC,"1.4 fold enrichment (6-mer frequency, TF over GST control)","1.41 fold enrichment (6-mer frequency, TF over GST control)","1.41 fold enrichment (6-mer frequency, TF over GST control)","1.23 fold enrichment (6-mer frequency, TF over GST control)","1.46 fold enrichment (6-mer frequency, TF over GST control)","1.59 fold enrichment (6-mer frequency, TF over GST control)","1.25 fold enrichment (6-mer frequency, TF over GST control)","1.26 fold enrichment (6-mer frequency, TF over GST control)","1.33 fold enrichment (6-mer frequency, TF over GST control)","1.43 fold enrichment (6-mer frequency, TF over GST control)","1.32 fold enrichment (6-mer frequency, TF over GST control)","1.37 fold enrichment (6-mer frequency, TF over GST control)","1.41 fold enrichment (6-mer frequency, TF over GST control)","1.31 fold enrichment (6-mer frequency, TF over GST control)","1.46 fold enrichment (6-mer frequency, TF over GST control)","1.51 fold enrichment (6-mer frequency, TF over GST control)","1.01 fold enrichment (6-mer frequency, TF over GST control)","1.43 fold enrichment (6-mer frequency, TF over GST control)"
GATATC,"1.55 fold enrichment (6-mer frequency, TF over GST control)","1.6 fold enrichment (6-mer frequency, TF over GST control)","1.37 fold enrichment (6-mer frequency, TF over GST control)","1.9 fold enrichment (6-mer frequency, TF over GST control)","1.46 fold enrichment (6-mer frequency, TF over GST control)","1.44 fold enrichment (6-mer frequency, TF over GST control)","1.4 fold enrichment (6-mer frequency, TF over GST control)","1.58 fold enrichment (6-mer frequency, TF over GST control)","1.51 fold enrichment (6-mer frequency, TF over GST control)","4.01 fold enrichment (6-mer frequency, TF over GST control)","1.6 fold enrichment (6-mer frequency, TF over GST control)","1.41 fold enrichment (6-mer frequency, TF over GST control)","1.34 fold enrichment (6-mer frequency, TF over GST control)","1.49 fold enrichment (6-mer frequency, TF over GST control)","1.51 fold enrichment (6-mer frequency, TF over GST control)","1.59 fold enrichment (6-mer frequency, TF over GST control)","1.02 fold enrichment (6-mer frequency, TF over GST control)","1.51 fold enrichment (6-mer frequency, TF over GST control)"
